High-throughput results: PubChem BioAssay, National Center for Advancing Translational Sciences (NCATS)
Shown are actives, neighbours in structure and some others; about 19% of the full set was active somewhere.
HT1080 IDH1KD tx: qHTS for induction of synthetic lethality in tumor cells producing 2HG: qHTS for the HT-1080-IDH1KD cell line. actives 2% (n = 360,000). HT-1080 IDH1 knockdown viability, ATP luminescence, 48 h. AID 686971, 2013. Potency, µM (series often up to 46.1 µM), inactives show at the top dose activity, negative = toxicity, hits mostly cytotoxic;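 note: potency is the fitted concentration of half-maximal effect; 0% = DMSO wells and -100% = cell-free medium wells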
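Assay cells: HT-1080 with IDH1 knockdown, 750 per well, RPMI/5% FBS. Exposure: 48 h at 37 °C following 2 h pre-incubation. Read: CellTiter-Glo luminescence; fitted concentration-response, curve class assigned.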
IL1B secr inh: qHTS for Inhibitors of Inflammasome Signaling: IL-1-beta AlphaLISA Primary Screen; THP-1 LPS/ATP IL-1B secretion, AlphaLISA, 16 h; hits give low values; activity change, % at 57.5 µM; actives 4.7% (n = 360,000); in the data active = activity change below about -50%; inconclusive = mostly about -30% to -49%
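Secreted IL-1B measured by AlphaLISA bead assay after 16 h compound exposure of THP-1 cells; compounds (final up to 57.5 uM) added 1 h before LPS (250 ng/mL) and ATP (1.25 mM) stimulation; lower signal means less secretion.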
HT1080NT lethal: qHTS for induction of synthetic lethality in tumor cells producing 2HG: qHTS for the HT-1080-NT fibrosarcoma cell line; Potency, µM (series often up to 46.1 µM), inactives show top-dose activity, negative = less viability, actives largely listed as cytotoxic; HT-1080-NT fibrosarcoma viability, CellTiter-Glo ATP luminescence, 48 h; actives 1.6% (n = 360,000);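 note: NT is the 2HG producing partner of a matched IDH1 knockdown line; potency is the fitted concentration of half-maximal effect; 0% = DMSO-treated cells and -100% = media-only wells without cells; nearly all actives have a fitted effect of over 55% in size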
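Luminescent CellTiter-Glo readout after 48 hours of compound exposure at 37 degrees C defined viability of HT-1080-NT cells. Activity was normalized to DMSO wells and cell-free media wells; concentration-response curves were fitted and assigned curve classes.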
TDP1 cell noCPT: qHTS for Inhibitors of human tyrosyl-DNA phosphodiesterase 1 (TDP1): qHTS in cells in absence of CPT | Potency, µM (doses to about 46.2 µM), for inactives: at the top dose activity change, negative = growth inhibition, hits mostly inhibitors | DT40 Tdp1-/- hTDP1 cells, no CPT, ATP luminescence, 48 h | actives 15% (n = 420,000) | AID 686978, 2013; note: potency is the fitted concentration of half-maximal effect; nearly all actives have a fitted effect of over 55% in size
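Camptothecin absent (DMSO only). Human TDP1-complemented DT40 knockout cells, 400 cells/well, 37 °C for minimum 48 hr; ATP measured via CellTiter-Glo, 30 min dark incubation, luminescence.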
DT40 TDP1 CPT: qHTS for Inhibitors of human tyrosyl-DNA phosphodiesterase 1 (TDP1): qHTS in cells in presence of CPT; chicken DT40 Tdp1-/-;hTDP1 cells + 20 nM CPT, ATP luminescence, 48 h; Potency, µM (titrated, usually from 46.2 µM), without a hit: at the highest dose activity change, negative = growth inhibition, most hits filed as inhibitors; actives 12% (n = 420,000); AID 686979, 2013; note: potency is the fitted concentration of half-maximal effect; nearly all actives have a fitted effect of over 55% in size
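Chicken DT40 Tdp1-/- cells stably complemented with human TDP1 were seeded at 400 cells/well in medium containing 20 nM camptothecin, exposed to pin-transferred compounds, and grown at 37 °C for at least 48 hr. Viability was read as ATP luminescence.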
The depositor's hits bear a star; [ ] = dose if it differs, or a comment. Unless noted, calls come from the whole dose curve; as a rule, active = well fitted curve in the direction sought with a large enough effect; inconclusive = small, poorly fitted or top-dose-only effect, or another doubt; inactive = no such curve, though single readings can be large; an effect the other way counts as inactive or inconclusive. Unless noted, % is set by controls: 0 for no effect and ±100 for the full control effect.

Results for COc1ccc(N/C=C/C(=O)c2sc(-c3ccccc3)nc2C)cc1 ?
HT1080 IDH1KD tx: inconclusive; IL1B secr inh: -19; HT1080NT lethal: inconclusive; TDP1 cell noCPT: 21µM*; DT40 TDP1 CPT: 16µM*

Results for Cc1ccc([C@H]2C[C@@H](O)[C@H](n3cc(-c4ccc(F)cc4)nn3)CN2C(=O)C2CCCCC2)cc1 ?
HT1080 IDH1KD tx: -26%; IL1B secr inh: -20; HT1080NT lethal: -19%; TDP1 cell noCPT: 23µM*; DT40 TDP1 CPT: inconclusive

Results for Nc1sc(-c2ccccc2)cc1-c1n[nH]c(=S)n1C1CCCCC1 ?
HT1080 IDH1KD tx: 1.5µM*; IL1B secr inh: 29; HT1080NT lethal: 3.7µM*; TDP1 cell noCPT: 2.6µM*; DT40 TDP1 CPT: 16µM*

How did O=C(CSCc1ccccc1)Nc1ccc(F)cc1F do in these assays?
HT1080 IDH1KD tx: 15%; IL1B secr inh: -1; HT1080NT lethal: 10%; TDP1 cell noCPT: 10%; DT40 TDP1 CPT: -7%

How did O=C(Nc1ccccc1Cl)c1cc2ccccc2o/c1=N\O do in these assays?
HT1080 IDH1KD tx: 2%; IL1B secr inh: 4; HT1080NT lethal: -9%; TDP1 cell noCPT: 10µM*; DT40 TDP1 CPT: inconclusive

What do the screens show for `C=C[C@@H]1c2c(F)cccc2N(S(=O)(=O)c2ccc(C)cc2)[C@H](c2ccc(C(=O)OC)cc2)C1(C#N)C#N`?
HT1080 IDH1KD tx: 9%; IL1B secr inh: 50; HT1080NT lethal: 15%; TDP1 cell noCPT: inconclusive; DT40 TDP1 CPT: inconclusive

Results for COc1ccc(OC)c(N2Cc3cc(C)c(C)cc3C2)c1 ?
HT1080 IDH1KD tx: 3%; IL1B secr inh: -1; HT1080NT lethal: -7%; TDP1 cell noCPT: 26µM*; DT40 TDP1 CPT: inconclusive

How did COC(=O)c1cc2oc3ccccc3c2n1Cc1cc(C)ccc1C do in these assays?
TDP1 cell noCPT: -3%; DT40 TDP1 CPT: 1%

What do the screens show for `Cc1c(C)n(C)c2ccc(C(=O)Nc3cccc4ccccc34)cc12`?
HT1080 IDH1KD tx: -3%; IL1B secr inh: -19; HT1080NT lethal: -4%; TDP1 cell noCPT: inconclusive; DT40 TDP1 CPT: 26µM*

Results for C=CCNC(=O)CSCc1ccc(Br)cc1 ?
HT1080 IDH1KD tx: -3%; IL1B secr inh: -6; HT1080NT lethal: 0%; TDP1 cell noCPT: -15%; DT40 TDP1 CPT: 0%

What do the screens show for `COc1ccc(-c2nc(CN(Cc3cnn(C)c3)C(C)C)c(C)o2)c(OC)c1`?
HT1080 IDH1KD tx: 8%; IL1B secr inh: 3; HT1080NT lethal: 7%; TDP1 cell noCPT: 14%; DT40 TDP1 CPT: -2%

How did COc1ccc(-c2nc3sc(CCNC(=O)C(=O)Nc4c(C)cccc4C)c(C)n3n2)cc1 do in these assays?
TDP1 cell noCPT: -13%; DT40 TDP1 CPT: -6%

Results for COc1ccc(C(CC(=O)Nc2ncccc2C)N2Cc3ccccc3C2=O)cc1OC (stereo unspecified) ?
HT1080 IDH1KD tx: -12%; IL1B secr inh: 20; HT1080NT lethal: -10%; TDP1 cell noCPT: -13%; DT40 TDP1 CPT: -18%

What do the screens show for `CCOC(=O)c1c(C)[nH]c(C)c1S(=O)(=O)N(C)CC(=O)Nc1ccc(OC)cc1`?
TDP1 cell noCPT: -15%; DT40 TDP1 CPT: -34%

How did Cc1ccc2[nH]cc(CCNC(=O)Nc3ccccc3)c2c1 do in these assays?
HT1080 IDH1KD tx: 9%; IL1B secr inh: -14; HT1080NT lethal: 4%; TDP1 cell noCPT: inconclusive; DT40 TDP1 CPT: inconclusive

Results for COc1cc2c(cc1OC)C(c1cc3cc4c(cc3[nH]c1=O)OCO4)N(C(=O)C(C)C)CC2 (stereo unspecified) ?
HT1080 IDH1KD tx: 6%[9.24 µM]; IL1B secr inh: -5; HT1080NT lethal: 5%; TDP1 cell noCPT: -4%; DT40 TDP1 CPT: inconclusive

How did Nc1cccc(C(=O)c2ccccc2C(=O)O)c1 do in these assays?
HT1080 IDH1KD tx: 1%; IL1B secr inh: 39; HT1080NT lethal: 2%; TDP1 cell noCPT: 13%; DT40 TDP1 CPT: -17%

What do the screens show for `O=C(Nc1ccc(N2CCOCC2)cc1)c1cc2c(s1)CCCCC2`?
HT1080 IDH1KD tx: 7.3µM*; IL1B secr inh: -80*; HT1080NT lethal: -3%; TDP1 cell noCPT: 21µM*; DT40 TDP1 CPT: 23µM*

What do the screens show for `CCc1ccc(NC(=O)c2sc3nc4n(c(=O)c3c2C)CCC4)cc1`?
HT1080 IDH1KD tx: -3%; IL1B secr inh: -3; HT1080NT lethal: -6%; TDP1 cell noCPT: -22%; DT40 TDP1 CPT: -22%

Results for COc1ccc(S(=O)(=O)NCC2CCCN(Cc3ccccc3C)C2)cc1 (stereo unspecified) ?
HT1080 IDH1KD tx: -1%; IL1B secr inh: inconclusive; HT1080NT lethal: -18%; TDP1 cell noCPT: 10%; DT40 TDP1 CPT: -2%

What do the screens show for `COC(=O)CCC(C(=O)CN1C(=O)c2ccccc2C1=O)N1C(=O)c2ccccc2C1=O` (stereo unspecified)?
HT1080 IDH1KD tx: 8%; IL1B secr inh: 0; HT1080NT lethal: 2%; TDP1 cell noCPT: inconclusive; DT40 TDP1 CPT: inconclusive

Results for COc1ccc(C(=O)Nc2ccc(Nc3ccccc3)cc2)cc1OC ?
HT1080 IDH1KD tx: 2%; IL1B secr inh: -9; HT1080NT lethal: -2%; TDP1 cell noCPT: 12%; DT40 TDP1 CPT: -5%

What do the screens show for `COc1cccc(O)c1CN1CCC(C(=O)Nc2ccc(-c3cccc(C)c3)cc2)CC1`?
HT1080 IDH1KD tx: 18µM*; IL1B secr inh: -95*; HT1080NT lethal: 23µM*; TDP1 cell noCPT: 16µM*; DT40 TDP1 CPT: inconclusive

What do the screens show for `Cc1nc(NC(=O)c2ccccc2)sc1-c1csc(NCCc2ccccc2)n1`?
HT1080 IDH1KD tx: -23%; IL1B secr inh: 2; HT1080NT lethal: -19%; TDP1 cell noCPT: 16µM*; DT40 TDP1 CPT: 23µM*

What do the screens show for `CC(C)(C)OC(=O)NCCCC[C@H](NC(=O)c1[nH]cnc1C(=O)Nc1ccccc1)C(=O)OC(C)(C)C`?
HT1080 IDH1KD tx: inconclusive; IL1B secr inh: inconclusive; HT1080NT lethal: -30%; TDP1 cell noCPT: 23µM*; DT40 TDP1 CPT: 15µM*

Results for CN(C)CCN1C(=O)C2C(C(=O)Nc3cc(Cl)cc(Cl)c3)C3C=CC2(O3)C1C(=O)NC1CCCCC1 (stereo unspecified) ?
HT1080 IDH1KD tx: -11%; IL1B secr inh: -68*; HT1080NT lethal: -18%; TDP1 cell noCPT: -2%; DT40 TDP1 CPT: 4%

How did CS(=O)(=O)c1ccc(-c2ccc3c(c2)CC(CNC(=O)C2(N4CCOCC4)CCCCC2)O3)cc1 (stereo unspecified) do in these assays?
TDP1 cell noCPT: 16µM*; DT40 TDP1 CPT: -13%[9.04 µM]

How did COC(=O)c1c(-c2cccs2)csc1NC(=O)c1cccc(Cl)c1 do in these assays?
TDP1 cell noCPT: -27%; DT40 TDP1 CPT: inconclusive
